# Measurements published in PubChem BioAssay (EPA / NIEHS).
# Active and inactive are the calls of the source. Rule for the calls: active = hit-call score of the fitted dose curve at least 0.9, where 1 is the maximum; inactive = score below 0.9.
# How the values were obtained:
# [1] = read-out: Interleukin-1 alpha (IL1a), IL1A (gene 3552); experiment: BSK_LPS_IL1a: BioMAP Diversity Plus: LPS Assay for Interleukin-1 alpha (IL1a) Biomarker Activity (AID 2283080); details: primary human HUVEC with PBMC; actives raise or lower the signal
# Summary of the method: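 Primary human HUVEC and PBMC co-culture stimulated with LPS is dosed and harvested at 24 h. Both increases and decreases in ELISA-measured IL-1a are scored relative to DMSO.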
# [2] = read-out: Monocyte Chemoattractant Protein-1 (MCP1), CCL2 (gene 6347); experiment: BSK_LPS_MCP1: BioMAP Diversity Plus: LPS Assay for Monocyte Chemoattractant Protein-1 (MCP1) Biomarker Activity (AID 2283081); details: primary human HUVEC with PBMC; actives raise or lower the signal;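 for AC50: secreted MCP-1 protein quantified by ELISA in culture supernatant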
# Summary of the method: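 Values derive from bidirectional fitting against DMSO of ELISA-measured MCP-1 in a human primary endothelial and mononuclear cell co-culture, 24 h after chemical addition under LPS activation.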
# [3] = BSK_LPS_PGE2: BioMAP Diversity Plus: LPS Assay for Prostaglandin E2 (PGE2) Biomarker Activity (AID 2283082); details: primary human HUVEC with PBMC; actives raise or lower the signal
# Summary of the method: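 HUVEC plus PBMC co-culture stimulated with LPS; secreted PGE2 quantified by ELISA 24 h after chemical dosing. Activity fitted bidirectionally against DMSO as negative control and baseline; parallel SRB total-protein staining served as cytotoxicity check.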
# [4] = read-out: Macrophage colony-stimulating factor (MCSF), CSF1 (gene 1435); experiment: BSK_LPS_MCSF: BioMAP Diversity Plus: LPS Assay for Macrophage colony-stimulating factor (MCSF) Biomarker Activity (AID 2283083); details: primary human HUVEC with PBMC; actives raise or lower the signal
# Summary of the method: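 Bidirectional fit versus DMSO of ELISA-measured M-CSF in co-cultured human umbilical vein endothelial cells and PBMC, sampled 24 h after dosing.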
# [5] = read-out: Tissue Factor, F3 (gene 2152); experiment: BSK_LPS_TissueFactor: BioMAP Diversity Plus: LPS Assay for Tissue Factor Biomarker Activity (AID 2283084); details: primary human HUVEC with PBMC; actives raise or lower the signal
# Summary of the method: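 Read-out: CD142 ELISA, 24 h. System: LPS-driven human endothelial/PBMC co-culture. Analysis: up- or down-signal fitted against DMSO.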
# [6] = read-out: Tumor necrosis factor (Homo sapiens) (UniProt P01375); experiment: BSK_LPS_TNFa: BioMAP Diversity Plus: LPS Assay for Tumour Necrosis Factor alpha (TNFa) Biomarker Activity (AID 2283085); details: primary human HUVEC with PBMC; actives raise or lower the signal
# Summary of the method: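 Human umbilical vein endothelial cells co-cultured with PBMC were exposed to test chemical and TNFa measured by ELISA 24 h after dosing. Bidirectional curve fitting was done relative to DMSO as negative control and baseline.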
# [7] = read-out: Vascular cell adhesion molecule 1 (VCAM1), VCAM1 (gene 7412); experiment: BSK_LPS_VCAM1: BioMAP Diversity Plus: LPS Assay for Vascular cell adhesion molecule 1 (VCAM1) Biomarker Activity (AID 2283086); details: primary human HUVEC with PBMC; actives raise or lower the signal
# Summary of the method: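 Human umbilical vein endothelial cells co-cultured with peripheral blood mononuclear cells under LPS stimulation were exposed to test chemical for 24 h. VCAM-1 levels were then measured by ELISA, with bidirectional curve fitting relative to DMSO as negative control and baseline.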
# CD38, CD38 (gene 952) = experiment: BSK_SAg_CD38: BioMAP Diversity Plus: SAg Assay for CD38 Biomarker Activity (AID 2283087); details: primary human HUVEC with PBMC; actives raise or lower the signal
# Summary of the method: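 Fluorescence ELISA of cell-surface CD38 served as the read-out, with either increase or decrease fitted against DMSO controls. Cells were a human umbilical vein endothelium plus PBMC co-culture under SEB/TSST-1 stimulation, measured 24 h after dosing.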
# CD40, CD40 (gene 958) = experiment: BSK_SAg_CD40: BioMAP Diversity Plus: SAg Assay for CD40 Biomarker Activity (AID 2283088); details: primary human HUVEC with PBMC; actives raise or lower the signal
# Summary of the method: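 Endpoint derived by fitting increases or decreases versus DMSO controls. CD40 is detected by fluorescence ELISA in a human vascular co-culture of endothelium and PBMC at 24 h.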
# CD69, CD69 (gene 969) = experiment: BSK_SAg_CD69: BioMAP Diversity Plus: SAg Assay for CD69 Biomarker Activity (AID 2283089); details: primary human HUVEC with PBMC; actives raise or lower the signal;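 for AC50: cell surface CD69 protein quantified by ELISA with fluorescence detection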
# Summary of the method: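 Endothelial/PBMC co-culture; chemical added; 24 h incubation; CD69 ELISA with fluorescence detection; bidirectional fit vs DMSO.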
# [8] = read-out: Monocyte Chemoattractant Protein-1 (MCP1), CCL2 (gene 6347); experiment: BSK_SAg_MCP1: BioMAP Diversity Plus: SAg Assay for Monocyte Chemoattractant Protein-1 (MCP1) Biomarker Activity (AID 2283090); details: primary human HUVEC with PBMC; actives raise or lower the signal
# Summary of the method: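 MCP-1 levels in the endothelial–PBMC SAg co-culture were quantified by ELISA at 24 h post-dosing; both increases and decreases versus DMSO scored. Cytotoxicity monitored by SRB total protein in parallel cultures.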
# [9] = read-out: E-selectin (Homo sapiens) (UniProt P16581); experiment: BSK_SAg_Eselectin: BioMAP Diversity Plus: SAg Assay for Eselectin Biomarker Activity (AID 2283091); details: primary human HUVEC with PBMC; actives raise or lower the signal
# Summary of the method: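 Endpoint values derive from bidirectional fitting relative to DMSO, using ELISA-measured E-selectin in a human vascular co-culture (umbilical vein endothelium plus PBMC) sampled 24 h after dosing.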
# [10] = read-out: Monokine induced gamma interferon (MIG), CXCL9 (gene 4283); experiment: BSK_SAg_MIG: BioMAP Diversity Plus: SAg Assay for Monokine induced gamma interferon (MIG) Biomarker Activity (AID 2283092); details: primary human HUVEC with PBMC; actives raise or lower the signal
# Summary of the method: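 Measures CXCL9 protein by ELISA in a human vascular primary-cell co-culture (umbilical vein endothelium with PBMC) 24 h after chemical addition. Activity is scored up or down from the DMSO control.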
# [11] = BSK_SAg_PBMCCytotoxicity: PBMC Cytotoxicity Assessment in the BioMAP Diversity Plus: SAg Assay (AID 2283093); details: primary human HUVEC with PBMC;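 note: PBMC viability measured as Alamar Blue reduction fluorescence at 546/580 nm; fitted both ways against DMSO so a hit may be loss or gain of signal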;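 for AC50: PBMC superantigen activated with SEB plus TSST-1 one hour after compound addition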
# Summary of the method: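 Compound added to 75,000 PBMC/well for 1 h; SEB and TSST-1 then added at 20 ng/mL final each; 90 h incubation; Alamar Blue 6 h; read 546/580 nm ex/em. Activity fitted bidirectionally relative to DMSO baseline.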
# [12] = read-out: Interleukin-8 (IL8), CXCL8 (gene 3576); experiment: BSK_SAg_IL8: BioMAP Diversity Plus: SAg Assay for Interleukin-8 (IL8) Biomarker Activity (AID 2283094); details: primary human HUVEC with PBMC; actives raise or lower the signal
# Summary of the method: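 Human umbilical vein endothelial cells co-cultured with peripheral blood mononuclear cells; IL-8 measured by ELISA 24 h after chemical dosing. Bidirectional concentration-response fitting used DMSO as negative control and activity baseline.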
# [13] = BSK_SAg_Proliferation: Cell Proliferation Assessment in the BioMAP Diversity Plus: SAg Assay (AID 2283095); details: primary human HUVEC with PBMC;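 note: relative cell number as total protein by SRB absorbance in sub-confluent culture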
# Summary of the method: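 Human umbilical vein endothelial cells co-cultured with peripheral blood mononuclear cells; total protein measured by sulforhodamine B staining (0.1% SRB after 10% TCA fixation), absorbance at 560 nm, at 96 h. Bidirectional fit against DMSO baseline.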
# [14] = BSK_SAg_SRB: Viability Assessment in the BioMAP Diversity Plus: SAg Assay (AID 2283096); details: primary human HUVEC with PBMC;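 note: cells read one day after compound addition; hits may be either gain or loss of signal compared with DMSO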
# Summary of the method: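 Total protein by sulforhodamine B staining, 24 h after dosing, in HUVEC–PBMC co-culture; DMSO-referenced bidirectional fitting.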
# Sequence of E-selectin (Homo sapiens) (P16581 whole entry, looked up): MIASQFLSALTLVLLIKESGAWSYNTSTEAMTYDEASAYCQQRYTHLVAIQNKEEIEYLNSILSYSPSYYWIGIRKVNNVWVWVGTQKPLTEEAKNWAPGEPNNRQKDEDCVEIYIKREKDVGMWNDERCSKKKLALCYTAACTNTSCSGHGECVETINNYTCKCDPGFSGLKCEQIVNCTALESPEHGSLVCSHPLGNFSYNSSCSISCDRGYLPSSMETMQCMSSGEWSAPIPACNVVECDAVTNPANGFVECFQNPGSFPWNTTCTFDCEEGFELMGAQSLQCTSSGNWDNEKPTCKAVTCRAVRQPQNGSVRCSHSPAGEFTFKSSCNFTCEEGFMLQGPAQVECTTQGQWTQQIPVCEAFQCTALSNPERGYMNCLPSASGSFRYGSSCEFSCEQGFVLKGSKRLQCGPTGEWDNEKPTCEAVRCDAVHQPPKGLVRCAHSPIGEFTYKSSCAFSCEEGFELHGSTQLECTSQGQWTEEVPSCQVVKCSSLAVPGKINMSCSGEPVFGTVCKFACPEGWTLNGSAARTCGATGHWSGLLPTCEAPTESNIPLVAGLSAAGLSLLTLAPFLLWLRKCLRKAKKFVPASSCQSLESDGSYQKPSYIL
# Sequence of Tumor necrosis factor (Homo sapiens) (P01375 whole entry, looked up): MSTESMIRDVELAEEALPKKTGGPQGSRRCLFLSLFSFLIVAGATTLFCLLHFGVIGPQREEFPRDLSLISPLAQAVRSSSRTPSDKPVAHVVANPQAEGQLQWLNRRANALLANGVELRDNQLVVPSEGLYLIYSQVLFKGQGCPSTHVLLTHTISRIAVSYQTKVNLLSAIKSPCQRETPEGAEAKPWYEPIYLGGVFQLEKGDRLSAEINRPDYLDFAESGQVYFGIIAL
structure (smiles),measurement,setting,value
CNCc1cc(F)ccc1Oc1ccc(Cl)c(Cl)c1,outcome,[1],inactive
same,AC50,[2],26.2 µM (active)
same,outcome,[3],inactive
same,outcome,[4],inactive
same,outcome,[5],inactive
same,AC50,[6],461 nM (active)
same,outcome,[7],inactive
same,AC50,"CD38, CD38 (gene 952)",28.5 µM (active)
same,AC50,"CD40, CD40 (gene 958)",36.5 µM (active)
same,AC50,"CD69, CD69 (gene 969)",26.3 µM (active)
same,AC50,[8],26.4 µM (active)
same,AC50,[9],20 µM (active)
same,outcome,[10],inactive
same,AC50,[11],25.7 µM (active)
same,AC50,[12],20 µM (active)
same,AC50,[13],26.1 µM (active)
same,outcome,[14],inactive
Oc1ccc2c(c1)OC[C@@H](N1CCC(O)(c3ccc(F)cc3)CC1)[C@H]2O,outcome,[1],inactive
same,outcome,[2],inactive
same,outcome,[3],inactive
same,outcome,[4],inactive
same,outcome,[5],inactive
same,outcome,[6],inactive
same,outcome,[7],inactive
same,outcome,"CD38, CD38 (gene 952)",inactive
same,outcome,"CD40, CD40 (gene 958)",inactive
same,outcome,"CD69, CD69 (gene 969)",inactive
same,outcome,[8],inactive
same,outcome,[9],inactive
same,outcome,[10],inactive
same,outcome,[11],inactive
same,outcome,[12],inactive
same,outcome,[13],inactive
same,outcome,[14],inactive
Cc1ccc(C)c(C)c1,outcome,[1],inactive
same,outcome,[2],inactive
same,outcome,[3],inactive
same,outcome,[4],inactive
same,outcome,[5],inactive
same,outcome,[6],inactive
same,outcome,[7],inactive
same,outcome,"CD38, CD38 (gene 952)",inactive
same,outcome,"CD40, CD40 (gene 958)",inactive
same,outcome,"CD69, CD69 (gene 969)",inactive
same,outcome,[8],inactive
same,outcome,[9],inactive
same,outcome,[10],inactive
same,outcome,[11],inactive
same,outcome,[12],inactive
same,outcome,[13],inactive
same,outcome,[14],inactive
Nc1ccc(S(=O)(=O)c2ccc(N)cc2)cc1,outcome,[1],inactive
same,outcome,[2],inactive
same,outcome,[3],inactive
same,outcome,[4],inactive
same,outcome,[5],inactive
same,outcome,[6],inactive
same,outcome,[7],inactive
same,outcome,"CD38, CD38 (gene 952)",inactive
same,outcome,"CD40, CD40 (gene 958)",inactive
same,outcome,"CD69, CD69 (gene 969)",inactive
same,outcome,[8],inactive
same,outcome,[9],inactive
same,outcome,[10],inactive
same,outcome,[11],inactive
same,outcome,[12],inactive
same,outcome,[13],inactive
same,outcome,[14],inactive
O=C(O)CCCCC(=O)O,outcome,[1],inactive
same,outcome,[2],inactive
same,outcome,[3],inactive
same,outcome,[4],inactive
same,outcome,[5],inactive
same,outcome,[6],inactive
same,outcome,[7],inactive
same,outcome,"CD38, CD38 (gene 952)",inactive
same,outcome,"CD40, CD40 (gene 958)",inactive
same,outcome,"CD69, CD69 (gene 969)",inactive
same,outcome,[8],inactive
same,outcome,[9],inactive
same,outcome,[10],inactive
same,outcome,[12],inactive
same,outcome,[13],inactive
same,outcome,[14],inactive
CCCCOC(=O)CCCCCCCCC(=O)OCCCC,outcome,[1],inactive
same,outcome,[2],inactive
same,outcome,[3],inactive
same,outcome,[4],inactive
same,outcome,[5],inactive
same,outcome,[6],inactive
same,outcome,[7],inactive
same,outcome,"CD38, CD38 (gene 952)",inactive
same,outcome,"CD40, CD40 (gene 958)",inactive
same,outcome,"CD69, CD69 (gene 969)",inactive
same,outcome,[8],inactive
same,outcome,[9],inactive
same,outcome,[10],inactive
same,outcome,[11],inactive
same,outcome,[12],inactive
same,outcome,[13],inactive
same,outcome,[14],inactive
O=c1[nH]cc(F)c(=O)[nH]1,outcome,[1],inactive
same,outcome,[2],inactive
same,outcome,[3],inactive
same,outcome,[4],inactive
same,outcome,[5],inactive
same,outcome,[6],inactive
same,AC50,[7],20.4 µM (active)
same,outcome,"CD38, CD38 (gene 952)",inactive
same,outcome,"CD40, CD40 (gene 958)",inactive
same,outcome,"CD69, CD69 (gene 969)",inactive
same,outcome,[8],inactive
same,outcome,[9],inactive
same,outcome,[10],inactive
same,outcome,[12],inactive
same,AC50,[13],2.48 µM (active)
same,outcome,[14],inactive
CCOC(=O)CCC(=O)OCC,outcome,[1],inactive
same,outcome,[2],inactive
same,outcome,[3],inactive
same,outcome,[4],inactive
same,outcome,[5],inactive
same,outcome,[6],inactive
same,outcome,[7],inactive
same,outcome,"CD38, CD38 (gene 952)",inactive
same,outcome,"CD40, CD40 (gene 958)",inactive
same,outcome,"CD69, CD69 (gene 969)",inactive
same,outcome,[8],inactive
same,outcome,[9],inactive
same,outcome,[10],inactive
same,outcome,[12],inactive
same,outcome,[13],inactive
same,outcome,[14],inactive
